HCV inhibitor = inhibitors of hepatitis C virus infection. Potency, µM (highest dose often 41.8 µM), for the others: at the top dose activity change, negative = inhibition, hits mostly inhibitors. Huh7.5.1 HCVcc-Cre infection, luciferase reporter, 44 h. hit rate 3.4% among 340,000; further: potency means the concentration at half of the fitted maximal effect
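Infectious HCVcc-Cre (~0.5 moi) was added to cells just after compound, with cells seeded 4 h earlier at 1,000 per well. Luciferase activity after 44 h culture reported infection; substrate was incubated 15 min at room temperature before reading.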
FMDV inh = blocks foot and mouth disease virus; FMDV antiviral cell-based qHTS; hit rate 1.2% among 410,000; Potency, µM (highest dose often 57.9 µM), for inactives: at the top dose activity change, negative = inhibition, hits mostly inhibitors; calls by dose curve; tested in HEK293T cells; further: read-out not given here; potency means the concentration at half of the fitted maximal effect; nearly all actives have a fitted effect of over 45% in size
Giardia FBPA inh = blocks Giardia fructose-bisphosphate aldolase activity; hit rate 0.71% among 290,000; Potency, µM (top dose mostly 59.6 µM), for the others: top-dose activity, negative = inhibition, usual class: inhibitors; purified Giardia FBPA; AID 2451; A8B2U2; further: potency means the concentration at half of the fitted maximal effect; nearly all actives have a fitted effect of over 55% in size
Target sequence (A8B2U2 whole entry, looked up): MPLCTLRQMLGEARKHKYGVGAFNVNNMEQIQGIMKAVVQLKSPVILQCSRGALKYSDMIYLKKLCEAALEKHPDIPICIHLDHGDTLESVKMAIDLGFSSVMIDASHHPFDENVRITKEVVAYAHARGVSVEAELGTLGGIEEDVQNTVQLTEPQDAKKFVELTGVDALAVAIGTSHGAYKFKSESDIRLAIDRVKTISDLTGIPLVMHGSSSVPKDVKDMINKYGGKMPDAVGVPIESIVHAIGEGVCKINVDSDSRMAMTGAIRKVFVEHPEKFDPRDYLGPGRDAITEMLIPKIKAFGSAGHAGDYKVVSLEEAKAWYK
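40 nM FBPA preincubated 10 min at RT with compound (up to 57.5 uM final), then substrate plus GAPDH/TPI/NAD/arsenate coupling and diaphorase/resazurin added. Fluorescence read after 20 min at RT, 525/598 nm.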
LASV entry inh = Lassa virus entry inhibition; hit rate 1.2% among 300,000; Lassa virus pseudotype entry inhibition, cell reporter; Potency, µM (titrated, usually from 37.9 µM), for the others: at the highest dose activity change, negative = inhibition, hits mostly inhibitors; calls by dose curve; tested in HEK293 cells; further: potency means the concentration at half of the fitted maximal effect; nearly all actives have a fitted effect of over 50% in size
HCMV inh = inhibitors of human cytomegalovirus | HFF cells, HCMV-luciferase reporter, 72 h; stronger effect = lower value | activity change, negative = inhibition, % at 57.5 µM | hit rate 4.5% among 410,000 | AID 1259415; in the data active means activity change below about -60%; inconclusive means no clear call, values can overlap the other calls; inactive means above about -39%
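Luciferase read-out from HCMV-luciferase-infected HFFs (MOI 1 PFU/cell) 72 h post infection at 37C; compounds added after 16 h cell attachment; activity normalized between buffer-only basal and Salinomycin (10uM) inhibitor controls.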
MARV entry inh = inhibitors of Marburg virus binding or cell entry; Marburg virus pseudotyped entry inhibition, cell reporter; Potency, µM (titrated, usually from 37.8 µM), inactives show at the highest dose activity change, negative = inhibition, actives largely listed as inhibitors; hit rate 1.8% among 300,000; AID 540276; calls by dose curve; tested in HEK293 cells; further: potency means the concentration at half of the fitted maximal effect
Numbers without * were called inactive; [ ] = another dose, or the depositor's remark. A selection: hits, their analogues and other compounds. The true share with any hit is near 8.3%. Unless noted, the call rests on the fitted dose curve; in most records, active means well fitted curve in the direction sought with a large enough effect; inconclusive means small, poorly fitted or top-dose-only effect, or another doubt; inactive means no such curve, though single readings can be large; an effect the other way counts as inactive or inconclusive. On the % scale 0 is the no-effect control and ±100 the full control effect.

What do the screens show for `NNC(=O)c1cc2c(N3CCC(Cc4ccccc4)CC3)ncnc2s1`?
HCV inhibitor: inconclusive; FMDV inh: 14µM*; Giardia FBPA inh: -11%; LASV entry inh: 10µM*; HCMV inh: inconclusive; MARV entry inh: -14%[46.1 µM]

How did O=C1C[C@H](c2ccc3ccccc3c2)N1S(=O)(=O)c1ccccc1[N+](=O)[O-] do in these assays?
Giardia FBPA inh: 11%

What do the screens show for `O=S(=O)(c1ccc(Br)cc1)N1CCN(c2cc(-c3ccccc3)nc3ncnn23)CC1`?
HCV inhibitor: inconclusive; FMDV inh: -17%; Giardia FBPA inh: 4%; LASV entry inh: inconclusive; HCMV inh: inconclusive; MARV entry inh: inconclusive

How did COc1cc(C(=O)Nc2nc3ccc(S(C)(=O)=O)cc3s2)cc(OC)c1C do in these assays?
HCV inhibitor: 3.5µM*; FMDV inh: inconclusive; Giardia FBPA inh: inconclusive; LASV entry inh: inconclusive; HCMV inh: inconclusive; MARV entry inh: 6%

How did COC(=O)CCN1CCC(c2cc(-c3cccc(C(F)(F)F)c3)n[nH]2)CC1 do in these assays?
HCV inhibitor: 12%; FMDV inh: -15%; Giardia FBPA inh: 11%; LASV entry inh: 29%[46.1 µM]; HCMV inh: inconclusive; MARV entry inh: 5%[46.1 µM]

How did COCCCNC(=S)Nc1cc2oc3ccccc3c2cc1OC do in these assays?
HCV inhibitor: 8.9µM*; FMDV inh: 10%; Giardia FBPA inh: -2%; LASV entry inh: -14%[46.1 µM]; HCMV inh: 4; MARV entry inh: inconclusive

Results for CCOc1ccc(-c2nc(N)ncc2-c2ccccc2)c(O)c1 ?
HCV inhibitor: 10µM*; FMDV inh: inconclusive; Giardia FBPA inh: 0%; LASV entry inh: -13%; HCMV inh: -21; MARV entry inh: inconclusive

How did Nn1cnnc1SCC(=O)Nc1ccc(C2CCCCC2)cc1 do in these assays?
HCV inhibitor: -7%; Giardia FBPA inh: 7%; LASV entry inh: 0%; HCMV inh: 4; MARV entry inh: 9%

Results for Cc1ccc(-n2[nH]c(C)c(/C=N/NC(=O)c3ccc([N+](=O)[O-])cc3)c2=O)c(C)c1 ?
Giardia FBPA inh: 11%; HCMV inh: -3

Results for NS(=O)(=O)c1ccc(Nc2ccc([N+](=O)[O-])c3nonc23)cc1 ?
HCV inhibitor: 10%; FMDV inh: 0%; Giardia FBPA inh: inconclusive; HCMV inh: -30

What do the screens show for `CCc1c(C)c2cc3c(c(C)c2oc1=O)OCN(CCc1ccccc1F)C3`?
FMDV inh: -10%; LASV entry inh: inconclusive; HCMV inh: 34; MARV entry inh: 13%[46.1 µM]

Results for CCOC(=O)N1CCN(C(=O)C2CCCN(S(=O)(=O)c3ccc(C)cc3)C2)CC1 (centres undefined) ?
HCV inhibitor: -27%; FMDV inh: -21%; Giardia FBPA inh: 0%; LASV entry inh: -28%; HCMV inh: -61*; MARV entry inh: -6%

How did O=C(Nc1cccc(-c2cnc3ccccc3n2)c1)c1cccc(NC(=O)c2ccco2)c1 do in these assays?
HCV inhibitor: 10µM*; FMDV inh: inconclusive; Giardia FBPA inh: 7%; LASV entry inh: inconclusive; HCMV inh: 133; MARV entry inh: 12µM*

Results for O=C(Nc1ccc(S(=O)(=O)NCc2cccnc2)cc1)c1ccccc1Cl ?
HCV inhibitor: 8.9µM*; FMDV inh: inconclusive; Giardia FBPA inh: -3%; LASV entry inh: -22%; HCMV inh: inconclusive; MARV entry inh: inconclusive

Results for Cc1cccc(N(C)S(=O)(=O)c2ccc(-c3cnc(C4CC4)o3)cc2)c1 ?
HCV inhibitor: inconclusive; FMDV inh: inconclusive; HCMV inh: -98*

How did CCCOc1ccc(NC(=O)CC2C(=O)N(c3cccc(OC)c3)C(=O)N2Cc2cccs2)cc1 (centres undefined) do in these assays?
FMDV inh: 3%; LASV entry inh: -14%[46.1 µM]; HCMV inh: -13

What do the screens show for `C=C1C(=O)[C@]23C[C@H]1CCC2[C@]1(C)CCC[C@@](C)(C(=O)O)C1C[C@@H]3O` (some centres undefined)?
FMDV inh: 25µM*; HCMV inh: -102*

How did O=C(NNc1nc(-c2ccccc2)cs1)c1ccc(F)cc1 do in these assays?
HCV inhibitor: -19%; FMDV inh: 7%; Giardia FBPA inh: 6%; LASV entry inh: 10%; HCMV inh: -80*; MARV entry inh: -1%

Results for Cc1ccc(CCNC(=O)NCc2noc3ccc(C)cc23)cc1 ?
FMDV inh: -1%; LASV entry inh: -7%[46.1 µM]; HCMV inh: -11

What do the screens show for `Cc1cc(C(C)(C)C)cc(C)c1CCNC(=O)c1ccc[n+]([O-])c1`?
HCV inhibitor: inconclusive; FMDV inh: -11%; Giardia FBPA inh: 2%; LASV entry inh: 3.2µM*; HCMV inh: inconclusive; MARV entry inh: 0.63µM*

How did COc1ccc(Cl)cc1C(=O)Nc1nc2ccccc2[nH]1 do in these assays?
HCV inhibitor: -13%; FMDV inh: 11µM*; Giardia FBPA inh: -12%; LASV entry inh: inconclusive; HCMV inh: 1; MARV entry inh: inconclusive

Results for C/C(=N/NC(=O)c1ccc(C)s1)c1cccc(NC(=O)c2ccoc2C)c1 ?
HCV inhibitor: 11µM*; FMDV inh: -17%; HCMV inh: 22

How did CCc1cccc2c(C(=O)CN3C(=O)NC4(CCCCC4)C3=O)c[nH]c12 do in these assays?
HCV inhibitor: inconclusive; FMDV inh: 0%; LASV entry inh: inconclusive; HCMV inh: inconclusive; MARV entry inh: inconclusive

How did Cc1ccc(-c2nnc(Nc3ccc(Cl)c(Cl)c3)c3ccccc23)cc1S(=O)(=O)NCCO do in these assays?
FMDV inh: 17%; LASV entry inh: inconclusive; HCMV inh: -91*

What do the screens show for `CCOC(=O)c1cccn1C1C(=O)N(Cc2ccc(C(C)C)cc2)c2ccc(Cl)cc21` (centres undefined)?
HCMV inh: -12

What do the screens show for `CCCCNc1ncnc2c1nnn2C`?
FMDV inh: -8%; LASV entry inh: -6%[46.1 µM]; HCMV inh: 54

How did CC[C@]12c3[nH]c4cc(CCC(=O)N(C)C)ccc4c3CCN1C(=O)[C@@H](CC(=O)NCCc1ccccn1)C[C@@H]2C(=O)N1CCN(C(=O)c2ccco2)CC1 do in these assays?
HCV inhibitor: -18%[8.37 µM]; FMDV inh: 16%; HCMV inh: 27; MARV entry inh: -3%

How did N#CCCCS(=O)(=O)c1nnnn1-c1ccc(Br)cc1 do in these assays?
Giardia FBPA inh: 0%

Results for Cc1ccc(C)c(CN2C(=O)c3ccccc3S(=O)c3ccc(C(=O)N4CCN(c5ccccc5F)CC4)cc32)c1 (centres undefined) ?
FMDV inh: -5%; LASV entry inh: inconclusive; HCMV inh: -31; MARV entry inh: inconclusive

How did CC(Nc1nc(-c2ccc3c(c2)NC(=O)CO3)cs1)c1ccccc1 (centres undefined) do in these assays?
HCV inhibitor: 11µM*; FMDV inh: -17%; Giardia FBPA inh: -5%; LASV entry inh: -14%; HCMV inh: inconclusive; MARV entry inh: inconclusive

How did CCCNC(=O)OC[C@@H]1O[C@H](CCO/N=C\C[C@H]2C=C[C@H](OC(C)=O)[C@@H](COC(C)=O)O2)C=C[C@@H]1Oc1ccc(OC)cc1 do in these assays?
Giardia FBPA inh: 1%[12.9 µM]; MARV entry inh: 6%[14.2 µM]

From PubChem BioAssay
